The whole screen tested about 5,500 compounds, of which about 2,000 (36%) were called active. Another 18% or so got no clear call; they are omitted. Cut-off read from the data, not from the text of the source: active = normalized growth mostly below about 0.91 (no sharp cut-off); inconclusive = no clear call, values can overlap the other calls; inactive = mostly above about 0.92. Some of the results follow.
Test: chemical genetic growth profiling, strain panel (AID 1159580);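 note: tested at 20 µM; growth read once vehicle control cultures reached saturation at 30 °C; 1 = growth at the plate median or of vehicle wells; lower values mean less growth of the strain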
Conditions: growth OD
[1] = S. cerevisiae deletion strains, locus YDL101C, strain DUN1, stronger effect = lower value
[2] = S. cerevisiae deletion strains, locus YHR030C, strain SLT2, stronger effect = lower value

Measured: normalized growth

O=[N+]([O-])c1ccc(S(=O)(=O)c2ccccc2)nc1S(=O)(=O)c1ccccc1
inactive: S. cerevisiae deletion strains, locus YBL105C, strain PKC1, stronger effect = lower value 0.914 | S. cerevisiae deletion strains, locus YBR135W, strain CKS1, stronger effect = lower value 0.903 | S. cerevisiae deletion strains, locus YBR136W, strain MEC1, stronger effect = lower value 0.93 | S. cerevisiae deletion strains, locus YBR160W, strain CDC28, stronger effect = lower value 0.915 | S. cerevisiae deletion strains, locus YDL017W, strain CDC7, stronger effect = lower value 0.942 | S. cerevisiae deletion strains, locus YDL028C, strain MPS1, stronger effect = lower value 0.972 | [1] 0.922 | S. cerevisiae deletion strains, locus YDL108W, strain KIN28, stronger effect = lower value 0.94 | S. cerevisiae deletion strains, locus YDL132W, strain cdc53, stronger effect = lower value 0.931 | S. cerevisiae deletion strains, locus YDR052C, strain DBF4, stronger effect = lower value 0.942 | S. cerevisiae deletion strains, locus YDR054C, strain cdc34, stronger effect = lower value 0.904 | S. cerevisiae deletion strains, locus YDR226W, strain ADK1, stronger effect = lower value 0.904 | S. cerevisiae deletion strains, locus YFL009W, strain cdc4, stronger effect = lower value 0.918 | S. cerevisiae deletion strains, locus YFL029C, strain CAK1, stronger effect = lower value 0.885 | S. cerevisiae deletion strains, locus YFR003C, strain YPI1, stronger effect = lower value 0.974 | S. cerevisiae deletion strains, locus YFR028C, strain CDC14, stronger effect = lower value 0.893 | S. cerevisiae deletion strains, locus YGR092W, strain DBF2, stronger effect = lower value 0.785 | S. cerevisiae deletion strains, locus YHR079C, strain IRE1, stronger effect = lower value 0.88 | S. cerevisiae deletion strains, locus YIL147C, strain SLN1, stronger effect = lower value 0.974 | S. cerevisiae deletion strains, locus YJR016C, strain ILV3, stronger effect = lower value 0.936 | S. cerevisiae deletion strains, locus YKL048C, strain ELM1, stronger effect = lower value 0.948 | S. cerevisiae deletion strains, locus YKL101W, strain HSL1, stronger effect = lower value 0.777 | S. cerevisiae deletion strains, locus YLR403W, strain SFP1, stronger effect = lower value 0.748 | S. cerevisiae deletion strains, locus YMR001C, strain CDC5, stronger effect = lower value 0.896 | S. cerevisiae deletion strains, locus YMR205C, strain PFK2 (second series), stronger effect = lower value 0.785 | S. cerevisiae deletion strains, locus YNL006W, strain LST8, stronger effect = lower value 0.99 | S. cerevisiae deletion strains, locus YNL020C, strain ARK1, stronger effect = lower value 0.874 | S. cerevisiae deletion strains, locus YNL161W, strain CBK1, stronger effect = lower value 0.919 | S. cerevisiae deletion strains, locus YNL207W, strain RIO2, stronger effect = lower value 0.916 | S. cerevisiae deletion strains, locus YNL222W, strain SSU72, stronger effect = lower value 0.915 | S. cerevisiae deletion strains, locus YOR061W, strain CKA2, stronger effect = lower value 0.879 | S. cerevisiae deletion strains, locus YOR231W, strain MKK1, stronger effect = lower value 0.809 | S. cerevisiae deletion strains, locus YOR329C, strain SCD5, stronger effect = lower value 0.973 | S. cerevisiae deletion strains, locus YPL153C, strain RAD53, stronger effect = lower value 0.729 | S. cerevisiae deletion strains, locus YPL204W, strain HRR25, stronger effect = lower value 0.706 | S. cerevisiae deletion strains, locus YPL209C, strain IPL1, stronger effect = lower value 0.913 | S. cerevisiae deletion strains, locus YPR025C, strain CCL1, stronger effect = lower value 0.911 | S. cerevisiae deletion strains, locus YPR106W, strain ISR1, stronger effect = lower value 0.921 | S. cerevisiae deletion strains, locus YPR111W, strain DBF20, stronger effect = lower value 0.909 | S. cerevisiae deletion strains, strain NNK1, stronger effect = lower value 0.938
active: S. cerevisiae deletion strains, locus YAR019C, strain CDC15, stronger effect = lower value 0.882 | S. cerevisiae deletion strains, locus YDL214C, strain PRR2, stronger effect = lower value 0.393 | S. cerevisiae deletion strains, locus YDR477W, strain SNF1, stronger effect = lower value 0.473 | S. cerevisiae deletion strains, locus YER123W, strain YCK3, stronger effect = lower value 0.223 | S. cerevisiae deletion strains, locus YER133W, strain GLC7, stronger effect = lower value 0.361 | S. cerevisiae deletion strains, locus YFR019W, strain FAB1, stronger effect = lower value 0.62 | S. cerevisiae deletion strains, locus YGR040W, strain KSS1, stronger effect = lower value 0.443 | S. cerevisiae deletion strains, locus YGR052W, strain FMP48, stronger effect = lower value 0.353 | [2] 0.334 | S. cerevisiae deletion strains, locus YHR082C, strain KSP1, stronger effect = lower value 0.364 | S. cerevisiae deletion strains, locus YHR205W, strain SCH9, stronger effect = lower value 0.47 | S. cerevisiae deletion strains, locus YJL095W, strain BCK1, stronger effect = lower value 0.401 | S. cerevisiae deletion strains, locus YJR066W, strain TOR1 (second series), stronger effect = lower value 0.438 | S. cerevisiae deletion strains, locus YJR066W, strain TOR1, stronger effect = lower value 0.299 | S. cerevisiae deletion strains, locus YKL193C, strain SDS22, stronger effect = lower value 0.871 | S. cerevisiae deletion strains, locus YKL203C, strain TOR2, stronger effect = lower value 0.555 | S. cerevisiae deletion strains, locus YLR113W, strain HOG1, stronger effect = lower value 0.184 | S. cerevisiae deletion strains, locus YLR133W, strain CKI1, stronger effect = lower value 0.691 | S. cerevisiae deletion strains, locus YML070W, strain DAK1, stronger effect = lower value 0.433 | S. cerevisiae deletion strains, locus YMR277W, strain FCP1, stronger effect = lower value 0.87 | S. cerevisiae deletion strains, locus YNL183C, strain NPR1, stronger effect = lower value 0.178 | S. cerevisiae deletion strains, locus YOL078W, strain AVO1, stronger effect = lower value 0.879 | S. cerevisiae deletion strains, locus YOL136C, strain PFK27, stronger effect = lower value 0.533 | S. cerevisiae deletion strains, locus YOR119C, strain RIO1, stronger effect = lower value 0.442 | S. cerevisiae deletion strains, locus YPL256C, strain CLN2, stronger effect = lower value 0.293 | S. cerevisiae deletion strains, strain TSCII, stronger effect = lower value 0.872

O=[N+]([O-])c1ccc(S(=O)(=O)c2ccc(Cl)cc2)cc1O
inactive: S. cerevisiae deletion strains, locus YDL134C, strain PPH21, stronger effect = lower value 0.938 | S. cerevisiae deletion strains, locus YDR150W, strain NUM1, stronger effect = lower value 0.811 | S. cerevisiae deletion strains, locus YEL061C, strain CIN8, stronger effect = lower value 0.924 | [2] 0.954 | S. cerevisiae deletion strains, locus YKL190W, strain CNB1, stronger effect = lower value 0.978 | S. cerevisiae deletion strains, locus YLR085C, strain ARP6, stronger effect = lower value 0.947 | S. cerevisiae deletion strains, locus YML094W, strain GIM5, stronger effect = lower value 0.94 | S. cerevisiae deletion strains, locus YNL298W, strain CLA4 (second series), stronger effect = lower value 0.915 | S. cerevisiae deletion strains, locus YNR030W, strain Alg12, stronger effect = lower value 0.94 | S. cerevisiae deletion strains, locus YPL241C, strain CIN2, stronger effect = lower value 0.934 | S. cerevisiae deletion strains, locus YPR135W, strain CTF4, stronger effect = lower value 0.99 | S. cerevisiae strains, strain wild type, stronger effect = lower value 0.952
active: S. cerevisiae deletion strains, locus YAL013W, strain DEP1, stronger effect = lower value 0.82 | S. cerevisiae deletion strains, locus YBR229C, strain ROT2, stronger effect = lower value 0.766 | [1] 0.715 | S. cerevisiae deletion strains, locus YGR078C, strain PAC10, stronger effect = lower value 0.81 | S. cerevisiae deletion strains, locus YHR087W, strain rtc3, stronger effect = lower value 0.692 | S. cerevisiae deletion strains, locus YJR043C, strain POL32, stronger effect = lower value 0.832 | S. cerevisiae deletion strains, locus YJR075W, strain HOC1, stronger effect = lower value 0.64 | S. cerevisiae deletion strains, locus YLR039C, strain RIC1, stronger effect = lower value 0.723 | S. cerevisiae deletion strains, locus YLR058C, strain SHM2 (second series), stronger effect = lower value 0.822 | S. cerevisiae deletion strains, locus YLR262C, strain YPT6, stronger effect = lower value 0.639 | S. cerevisiae deletion strains, locus YMR219W, strain ESC1, stronger effect = lower value 0.797 | S. cerevisiae deletion strains, locus YMR263W, strain SAP30, stronger effect = lower value 0.814 | S. cerevisiae deletion strains, locus YNL153C, strain GIM3, stronger effect = lower value 0.846 | S. cerevisiae deletion strains, locus YNL322C, strain KRE1, stronger effect = lower value 0.86 | S. cerevisiae deletion strains, locus YPL055C, strain LGE1, stronger effect = lower value 0.709

— PubChem BioAssay AID1159580 (chemical genetic matrix, 2015)
